Experimental data published in the supplement of paper PMC12636033.
± gives the standard deviation of the averaged measurements. The full ranking holds about 33,000 sequences; the median of “E-score (rank enrichment, -0.5 to 0.5)” is about -0.0075, and the highest 2% start at about 0.23. Only a selection was taken, and the highest values are over-represented in it overall.

tested on: WT Max(13-93) synthetic (M65Nle); experiment: PBM 8-mer E-score (E-score (rank enrichment, -0.5 to 0.5)); higher = stronger preferential binding
Description: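 Protein binding microarray (universal PBM chip covering all 10-mers in fixed probe flanks) with chemically synthesized human Max(13-93) bHLH-LZ analogs (not full-length Max) bearing noncanonical residues (hArg, Tha, Aib, Nle at 65) and aromatic Cys staples. Read-out per 8-mer (and its reverse complement): E-score (rank-based enrichment, -0.5 to 0.5) and Z-score of median probe intensity.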

Sequence	PBM 8-mer E-score
AGAGCTAG	-0.0196 ± 0.051
ATAATCAG	0.256 ± 0.14
AACACGTG	0.4954 ± 0.001
AATTAGTA	0.249 ± 0.075
CTGCGTGC	-0.0949 ± 0.0091
CATACAAC	0.162 ± 0.012
TGGACGAA	0.138 ± 0.011
ATGATGCC	-0.00394 ± 0.018
CCGTGCAC	0.0618 ± 0.097
ACAGCAGT	-0.155 ± 0.016
CCGTGATA	-0.0612 ± 0.11
GTTGTCTA	0.224 ± 0.094
CACGTGGA	0.4856 ± 0.0019
AGGTGTTC	0.0938 ± 0.013
CATCGTGG	-0.0807 ± 0.055
GTGAACAA	0.114 ± 0.0024
AATACAAG	0.148 ± 0.0056
CACATATG	0.185 ± 0.029
AGGTGTTA	0.0454 ± 0.019
ACGTGAGA	0.208 ± 0.0048
CGAAACGC	-0.14 ± 0.0054
AACGTAAC	0.192 ± 0.0073
ATACGCAC	0.0776 ± 0.052
TCATCACA	0.116 ± 0.011
GATACAAA	0.0639 ± 0.0017
CTGTGTAA	-0.00451 ± 0.0057

Sequence	PBM 8-mer E-score
ACGGGCTC	-0.297 ± 0.085
CTCGTTCC	-0.0941 ± 0.0052
AGGATATC	0.084 ± 0.03
ATATCATA	0.184 ± 0.031
CATACATC	0.135 ± 0.022
ATTTCTAA	-0.0149 ± 0.032
AGTTTCCC	-0.0461 ± 0.026
CTCCTAAC	0.24 ± 0.12
GGCTATAA	-0.0145 ± 0.049
ACCACGTC	0.0378 ± 0.15
GCACACGC	0.284 ± 0.051
AACACGCG	0.3 ± 0.08
GCACACGA	0.121 ± 0.081
ACGTGAAG	0.0785 ± 0.02
CCGCTCGC	-0.0861 ± 0.086
TATGATCA	0.0122 ± 0.2
AAACTCAG	-0.0399 ± 0.035
AACAGCCA	0.0334 ± 0.032
AAATAAGT	0.126 ± 0.0013
AACAATAG	-0.112 ± 0.17
CAGTTACG	-0.0592 ± 0.044
TAGATTAA	0.154 ± 0.027
CTTAACAC	0.135 ± 0.068
CAAACATA	0.143 ± 0.12
CCTAAGCC	-0.125 ± 0.096
CCAATCAC	0.158 ± 0.025

Sequence	PBM 8-mer E-score
AATACATT	0.132 ± 0.098
GATCAACA	-0.0789 ± 0.16
ATTTCCTA	0.135 ± 0.027
TACATGCA	0.196 ± 0.084
CTCGGCTC	-0.235 ± 0.028
ATAATCAA	0.15 ± 0.011
CATGCAAC	0.287 ± 0.054
ATACGCAA	0.241 ± 0.0012
AACGAAGA	0.0931 ± 0.055
AGCCTAGG	-0.0541 ± 0.089
AAGTACAA	0.225 ± 0.15
ATAGTCTC	0.0149 ± 0.021
ATAAAGTG	0.188 ± 0.078
AGCTGGAT	-0.164 ± 0.054
AGCACATA	0.0511 ± 0.0046
ACATGTTA	0.267 ± 0.008
GAAACGGC	0.0668 ± 0.011
GATAAAAC	0.141 ± 0.1
AATATTAC	0.228 ± 0.029
CAGATATA	0.108 ± 0.023
AACGCGGA	-0.0101 ± 0.013
CATGTGCC	0.327 ± 0.011
TATCATGA	0.272 ± 0.0036
ATATATCC	0.237 ± 0.064
TCGGTTCA	-0.0182 ± 0.1
CGTGTATA	0.266 ± 0.0089

Sequence	PBM 8-mer E-score
AAGGCAAG	0.149 ± 0.045
AGCATGTG	0.295 ± 0.0053
ATAGGCTA	0.00221 ± 0.094
AAACCCTA	0.253 ± 0.042
CAATATTA	0.157 ± 0.12
GCGACGAC	-0.0631 ± 0.081
ACCCACGC	0.113 ± 0.11
AACATGCC	0.093 ± 0.12
GAGATAAC	0.104 ± 0.025
GGTGTGTA	0.0087 ± 0.0056
AACACGCA	0.134 ± 0.0072
AGTTATCA	0.07501 ± 0.00026
CGCTTCCC	-0.0261 ± 0.049
ATGCACGC	0.26 ± 0.026
AGGTGTTG	-0.0777 ± 0.036
AACATGCT	0.242 ± 0.035
AATGTGCG	0.115 ± 0.0056
ACTTGATC	-0.0132 ± 0.16
AATGGTTA	0.147 ± 0.038
TAGGCATA	0.0815 ± 0.076
GGCGGGAA	0.0202 ± 0.047
CCGCGTAA	-0.0539 ± 0.056
GCACGTCC	-0.0119 ± 0.016
GAGTCTTA	-0.0474 ± 0.024
ATCACGTG	0.481 ± 0.006
CATACACA	0.228 ± 0.099

Sequence	PBM 8-mer E-score
ACTAAGAC	-0.0588 ± 0.021
AGAAAAGC	0.121 ± 0.075
CCCCTTAG	-0.25 ± 0.047
ATAATCAT	0.285 ± 0.0003
ACGTGGAT	0.383 ± 0.044
ATCCTAAC	0.133 ± 0.071
AATAACAA	0.264 ± 0.018
CGCTGGCC	-0.289 ± 0.025
AATTAAGC	0.0692 ± 0.079
ATGACACC	0.159 ± 0.048
ATCCACAA	0.0288 ± 0.05
TCGGACCA	-0.114 ± 0.059
CATGTAAA	0.203 ± 0.052
GTCCCGCA	-0.141 ± 0.005
GTATCATA	0.248 ± 0.1
CGTTAACA	-0.00101 ± 0.057
CGGAACAC	-0.0883 ± 0.0097
AGACAACT	0.0555 ± 0.044
ACATATAT	0.244 ± 0.04
GCGTGTAA	0.18 ± 0.091
ACAACACG	0.261 ± 0.034
ATTTTGCC	-0.00751 ± 0.0085
AGGTGGCG	0.13 ± 0.021
ATTCGGGA	-0.128 ± 0.12
GAAAAGGC	0.253 ± 0.15
GAATGTGA	0.0246 ± 0.0085

Sequence	PBM 8-mer E-score
ACAATGTC	0.108 ± 0.095
AAATTAAA	0.198 ± 0.044
ATTTCGCG	0.16 ± 0.065
ATACTGTG	0.012 ± 0.036
AGTTAACA	0.0439 ± 0.0024
CAAGAATA	0.13 ± 0.035
CACGCTCA	0.0695 ± 0.057
ACATAAAT	0.249 ± 0.026
AAGAGATC	-0.149 ± 0.086
AAGGTTCG	0.00686 ± 0.047
AGACACAG	-0.0614 ± 0.0067
GTGGACAA	0.236 ± 0.0099
ACATATGC	0.0404 ± 0.029
AAGACGAC	0.0772 ± 0.12
CAATTATA	0.137 ± 0.059
ACATACGC	0.0685 ± 0.056
GAACACTC	-0.0859 ± 0.0037
GATAAACA	0.138 ± 0.13
CCGACTCA	-0.185 ± 0.0089
ACATATAG	0.0953 ± 0.059
CCCTGGCG	-0.198 ± 0.061
ACCGCGTG	0.365 ± 0.056
CATTCTAC	0.0976 ± 0.045
ATCACATA	0.175 ± 0.13
CTGCTTTA	0.169 ± 0.061
TATATAAA	0.196 ± 0.099

Sequence	PBM 8-mer E-score
GCACGGAA	-0.00447 ± 0.026
AGCGGAAA	-0.00668 ± 0.13
CACATGTG	0.435 ± 0.007
CGGAACAG	-0.184 ± 0.097
AGTGGCAC	0.0667 ± 0.064
TCATATAA	0.15 ± 0.064
ATAATTTG	0.254 ± 0.031
CCATGCGA	0.087 ± 0.11
GTGTCCTA	-0.012 ± 0.016
GCCCCGAC	-0.0997 ± 0.092
AGATACAA	0.126 ± 0.036
CCTAGAAC	-0.0877 ± 0.0018
ACAACGTC	-0.0474 ± 0.05
CATTCCGA	0.0189 ± 0.04
CCACGTGG	0.4957 ± 0.00063
ATCAAGCA	0.113 ± 0.0099
AATGTAAA	0.278 ± 0.0039
ATATGTGG	0.292 ± 0.015
AATATAAA	0.26 ± 0.1
CATACACG	0.238 ± 0.086
